Results published in ChEMBL document CHEMBL3988442, “University of Dundee, Small-Polar-MMV Screening Library” (2021).

Legend:
[1] = molecular target: T1, Aspartate--tRNA(Asp/Asn) ligase (Mycobacterium tuberculosis (strain ATCC 25618 / H37Rv)) (UniProt P9WFW3); assay: Assay for Asp RNA synthetase-1 from Mycobacterium tuberculosis; format: functional; design: scale not given: direction of the effect not stated beside the values; conditions: 30 µM; note: in the data most compounds retested in dose-response had high values
T1 sequence (whole entry): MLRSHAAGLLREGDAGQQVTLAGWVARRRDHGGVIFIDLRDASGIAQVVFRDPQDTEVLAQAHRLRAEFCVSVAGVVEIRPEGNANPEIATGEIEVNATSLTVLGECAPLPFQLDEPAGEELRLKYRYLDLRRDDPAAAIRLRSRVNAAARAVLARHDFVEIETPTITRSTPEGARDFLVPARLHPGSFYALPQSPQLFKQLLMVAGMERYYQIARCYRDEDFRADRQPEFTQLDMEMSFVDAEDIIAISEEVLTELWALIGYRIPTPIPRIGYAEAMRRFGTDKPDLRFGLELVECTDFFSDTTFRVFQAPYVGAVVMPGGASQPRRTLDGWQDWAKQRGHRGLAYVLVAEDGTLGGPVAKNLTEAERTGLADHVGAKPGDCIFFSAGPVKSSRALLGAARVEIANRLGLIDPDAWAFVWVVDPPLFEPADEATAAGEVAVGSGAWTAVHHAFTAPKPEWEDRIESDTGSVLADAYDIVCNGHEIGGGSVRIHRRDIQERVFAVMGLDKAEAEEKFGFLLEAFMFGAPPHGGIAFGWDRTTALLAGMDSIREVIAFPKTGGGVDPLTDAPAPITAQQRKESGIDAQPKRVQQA

[2] = molecular target: Shiga toxin 2 (Escherichia coli O157:H7) (UniProt P09385+P09386); assay: E. coli 0.157:H7 Shiga Toxin SOP - stx2 screening assay; format: functional; design: scale not given: direction of the effect not stated beside the values; conditions: 30 µM

SMILES	Percent Effect [1] [%]	Percent Effect [2] [%]
N#Cc1cccc(S(=O)(=O)NC2CCN(Cc3ccccc3)C2=O)c1 (stereo not given)	-1.89	8.07
CC(c1nc(C2CC2)no1)N1CCN(Cc2ccccc2F)CC1 (stereo not given)	-7.52	8.03
O=C(NCCNc1ccccn1)N1CCSCC1	-5.89	16.3
COCC1CN(C(=O)c2cccn2C)Cc2nccn2C1 (stereo not given)	-0.897	-15.6
CC(NC(=O)c1cccs1)C(=O)NCc1cccnc1N1CCCCC1 (stereo not given)	-3.06	11
CC(NC(=O)N(C)Cc1ccncc1)c1nncn1C (stereo not given)	-5.91	-0.749
CN(Cc1ccsc1)C(=O)CN1CCOC(Cn2cccn2)C1 (stereo not given)	0.463	-18.6
CN(C)C[C@@H]1C[C@@H]2CN(C(=O)c3ccoc3)CC[C@@H]2N1CC1CC1	2.34	8.89
CN(CC(=O)NCc1ccccn1)CC1CCCN1c1cccnn1 (stereo not given)	-4.1	-17.5
CC(C)c1noc(CCC(=O)NC(C)c2nnc3n2CCCCC3)n1 (stereo not given)	0.353	-13.7
COc1cc(C2CC(=O)Oc3cc(C)[nH]c(=O)c32)ccc1OC(F)F (stereo not given)	-4.59	-43.6
CN(Cc1cnn(C)c1)C(=O)NC1CCC(O)CC1 (stereo not given)	-5.01	12
CCS(=O)(=O)NC[C@]12COC[C@H]1CN(Cc1cccc(OC)c1)C2	0.596	1.39
Cc1nc(CNCC2CN(C)CCO2)cs1 (stereo not given)	-3.4	-38.1
O=C(CN1CCOC(Cn2cccn2)C1)NCc1cccs1 (stereo not given)	-1.46	-9.71
Cn1cc(CC2CCN(C(=O)NCc3cn4ccsc4n3)C2)cn1 (stereo not given)	-4.64	-8.11
Cc1ccc(-c2ncc(C(=O)NCCNC(=O)C(C)C)s2)c(C)c1	2.19	11.7
CCS(=O)(=O)N1CCC[C@]2(C(=O)N(C)C)CN(c3ccccn3)C[C@@H]2C1	0.903	-10.3
OC1CCCN(Cc2c(-c3ccco3)[nH]c3ncccc23)C1 (stereo not given)	-0.134	6.33
O=C(N[C@@H]1CN(Cc2ccccc2)C[C@@H]2CCCO[C@@H]21)C1CC1	1.66	-19.6
CNC(=O)[C@@]12CCC3(CCN(C(C)=O)CC3)[C@@H]1CN(S(C)(=O)=O)C2	-0.917	-15.9
CN(Cc1ccccc1F)C(=O)CS(=O)(=O)Cc1ccc(Cl)c(Cl)c1	2.16	37
O=C(CN1CCCCC1Cn1cncn1)NCCC1=CCCCC1 (stereo not given)	2.88	11.4
Cc1cc(F)c(S(=O)(=O)NCCCN2CCC(O)CC2)cc1F	11.3	-69.6
Cc1ccc2c(ccn2CC(=O)NC[C@@H]2CCCN3CCCC[C@H]23)c1	2.12	-7.12

SMILES	Percent Effect [1] [%]	Percent Effect [2] [%]
CC(C)N1CCC(Cc2cc(-c3cccc(C(=O)O)c3)ncn2)C1 (stereo not given)	-2.43	2.16
Cc1cnn(CCNCc2csc(-c3ccc4c(c3)OCO4)n2)c1	1.41	23.7
CS(=O)(=O)N1CCC(NC(=O)COc2ccc(Cl)c(Cl)c2)CC1	1.23	-20.3
Cc1oc(C(=O)O)cc1S(=O)(=O)Nc1ccc(Cl)c(F)c1	1.64	16.3
Cc1nnc2n1CCN(Cc1ncc(-c3ccc(Cl)cc3)o1)C2	-2.3	25.1
CN(c1ccncn1)C1CC2(CCN(C(=O)c3cccs3)C2)C1 (stereo not given)	-6.21	-35.5
O=C(CO)N1CCc2onc(Cn3cccn3)c2C1	-1.21	7.04
CN(CCc1ccccc1)C1CCCN(Cc2nccn2C)C1 (stereo not given)	0.357	-0.197
CCN(CC)Cc1ccc(C(=O)N2CCCCC2Cn2cccn2)o1 (stereo not given)	3.47	1.31
COc1cccc(N2CCN(Cc3ncc[nH]3)CC2=O)c1	0.446	-4.16
Cc1ccc(CN2CC[C@H]3OCC[C@@H](c4nc(C)no4)[C@H]3C2)cc1	-5.18	8.54
CCC(NC(=O)C1CCN(S(C)(=O)=O)CC1)c1ccc(OC)c(OC)c1 (stereo not given)	0	-10.4
CN(CCc1ccccc1)c1cnn(CC(=O)N2CCSCC2)c(=O)c1	8.28	-15.1
Cn1cc(C(=O)CC2CCCN2C(=O)c2n[nH]c3ccccc23)cn1 (stereo not given)	-3.71	0.49
Cc1nc(CN(C)C2CCN(Cc3ccno3)C2)no1 (stereo not given)	-4.76	-31.6
Cc1csc(N2CCN(Cc3ccccn3)CC2C)n1 (stereo not given)	6.41	-0.687
CCc1nccn1C1CCCN(C(=O)CCCNc2ncccn2)C1 (stereo not given)	-4.79	8.61
O=c1c2ccccc2nc2n1CCN(Cc1cccs1)CC2	1.35	12
CN(C)C(=O)COCc1cncc2c1CCN(Cc1cnn(C)c1)C2	6.12	-43
O=S(=O)(c1ccccc1Cl)N1CCc2nc(C3CCNCC3)ncc2C1	-6.28	-9.83
CC1CCCCN1Cc1ccc(-c2ccccc2C(=O)O)cc1 (stereo not given)	5.63	25
O=C(NCCOc1ccc2c(c1)OCO2)N1CCC1	0.81	-21.5
COCC1CCCN(C(=O)c2cc(Cn3ccc4ccccc43)[nH]n2)C1 (stereo not given)	9.18	-24.9
O=C(CCc1cscn1)N1CCCC(n2ccnc2)C1 (stereo not given)	-3.19	-12.2
COc1ccc(CN2C[C@@H]3COC[C@]3(COc3cccnc3)C2)cc1	-3.56	-5.5
